According to the supplement of paper PMC9794691:

Tests used:
H1975 [1] = test: area under confluence curve of compound monotherapy; compare to DMSO control AUC of the same experiment (AUC (confluence x time, arbitrary))
Outline: (§1)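 Adenocarcinoma lines were grown in RPMI 1640 with 10% FBS at 37 °C and 5% CO2, seeded at 20,000–30,000 cells/well in 48-well plates, and treated the next day with test compound alone at one dose: 1 uM or the highest dose giving <50% parental inhibition. Every 3–4 days the wells were washed with PBS and the drug was refreshed, and medium was drug-free from the DTP stage (10–21 days). IncuCyte tracked confluence until wells given only an EGFR inhibitor regrew. Area under the confluence curve was calculated in Prism, taking the median of triplicates where run, and set beside the vehicle value from the same experiment.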

HCC2279 [2] = test: as above
Outline: as §1

HCC2935 [3] = test: as above
Outline: as §1

HCC4006 [4] = test: as above
Outline: as §1

HCC827 [5] = test: as above
Outline: as §1

II-18 [6] = test: as above
Outline: as §1

H1975 [7] = test: area under confluence curve of osimertinib + compound combination regimen (DTP regrowth); compare to osimertinib-only DTP control AUC of the same experiment (AUC (confluence x time, arbitrary))
Outline: (§2)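 The area under the IncuCyte confluence–time curve, calculated in Prism and taken as the median of triplicates where available, is the value reported. It was measured in EGFR-mutant NSCLC lines that received the EGFR inhibitor either alone, followed by a test compound, or together with a fixed-dose test compound until the persister stage (10–21 days) and then drug-free medium. Medium was refreshed every 3–4 days until the inhibitor-only wells were confluent again.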

HCC2279 [8] = test: as above
Outline: as §2

HCC2935 [9] = test: as above
Outline: as §2

HCC4006 [10] = test: as above; conditions: DMSO control AUC in same experiment: 16638
Outline: as §2

HCC827 [11] = test: as above
Outline: as §2

II-18 [12] = test: as above
Outline: as §2

SMILES: CCn1nc(C2CCN(C(=O)CCO)CC2)nc1-c1cnc(N)c(-c2nnc(C(C)(C)C)o2)n1
- area under confluence curve (H1975 [1]; 1000 nM, DMSO control AUC in same experiment: 20657): 18200
- area under confluence curve (HCC2279 [2]; 1000 nM, DMSO control AUC in same experiment: 9426): 11400
- area under confluence curve (HCC2935 [3]; 1000 nM, DMSO control AUC in same experiment: 13875): 11700
- area under confluence curve (HCC4006 [4]; 1000 nM, DMSO control AUC in same experiment: 16638): 17000
- area under confluence curve (HCC827 [5]; 1000 nM, DMSO control AUC in same experiment: 27404): 27500
- area under confluence curve (II-18 [6]; 1000 nM, DMSO control AUC in same experiment: 18482): 14200

SMILES: COc1cc(CCc2cc(NC(=O)c3ccc(N4CC(C)NC(C)C4)cc3)n[nH]2)cc(OC)c1 (stereo not drawn)
- area under confluence curve (H1975 [1]; 1000 nM, DMSO control AUC in same experiment: 14522): 17400
- area under confluence curve (HCC2279 [2]; 1000 nM, DMSO control AUC in same experiment: 29252): 28700
- area under confluence curve (HCC2935 [3]; 1000 nM, DMSO control AUC in same experiment: 11459): 11000
- area under confluence curve (HCC4006 [4]; 1000 nM, DMSO control AUC in same experiment: 16794): 15300
- area under confluence curve (HCC827 [5]; 1000 nM, DMSO control AUC in same experiment: 43928): 46400
- area under confluence curve (II-18 [6]; 1000 nM, DMSO control AUC in same experiment: 23373): 19700

SMILES: C[C@@]1(C(=O)Nc2ccc(F)nc2)CCCN1c1nc(Nc2cc(C3CC3)n[nH]2)c2cccn2n1
- area under confluence curve (H1975 [1]; 100 nM, DMSO control AUC in same experiment: 16540): 17600
- area under confluence curve (HCC2279 [2]; 100 nM, DMSO control AUC in same experiment: 14404): 15900
- area under confluence curve (HCC2935 [3]; 100 nM, DMSO control AUC in same experiment: 19215): 20700
- area under confluence curve (HCC4006 [4]; 100 nM, DMSO control AUC in same experiment: 18415): 20100
- area under confluence curve (HCC827 [5]; 100 nM, DMSO control AUC in same experiment: 21320): 21300
- area under confluence curve (II-18 [6]; 100 nM, DMSO control AUC in same experiment: 11834): 9980

SMILES: O=C(c1cc(Cc2n[nH]c(=O)c3ccccc23)ccc1F)N1CCN(C(=O)C2CC2)CC1 [Olaparib]
- area under confluence curve (H1975 [1]; 1000 nM, DMSO control AUC in same experiment: 15857): 12200
- area under confluence curve (HCC2279 [2]; 1000 nM, DMSO control AUC in same experiment: 14404): 14700
- area under confluence curve (HCC2935 [3]; 1000 nM, DMSO control AUC in same experiment: 19215): 20800
- area under confluence curve (HCC4006 [4]; 1000 nM, DMSO control AUC in same experiment: 18415): 19900
- area under confluence curve (HCC827 [5]; 1000 nM, DMSO control AUC in same experiment: 21320): 20700
- area under confluence curve (II-18 [6]; 1000 nM, DMSO control AUC in same experiment: 11834): 10800

SMILES: COC(=O)c1ccc([C@H]2c3[nH]c4ccccc4c3C[C@H](C(=O)OC)N2C(=O)CCl)cc1 + C=CC(=O)Nc1cc(Nc2nccc(-c3cn(C)c4ccccc34)n2)c(OC)cc1N(C)CCN(C)C [osimertinib]
- area under confluence curve (H1975 [7]; test compound dose 100 nM, dosing schedule: sequential, osimertinib-only DTP control AUC in same experiment: 9919, DMSO control AUC in same experiment: 26010): 7660
- area under confluence curve (H1975 [7]; test compound dose 100 nM, dosing schedule: upfront, osimertinib-only DTP control AUC in same experiment: 15327, DMSO control AUC in same experiment: 26010): 13400
- area under confluence curve (HCC2279 [8]; test compound dose 100 nM, dosing schedule: sequential, osimertinib-only DTP control AUC in same experiment: 11520, DMSO control AUC in same experiment: 9426): 13900
- area under confluence curve (HCC2279 [8]; test compound dose 100 nM, dosing schedule: upfront, osimertinib-only DTP control AUC in same experiment: 21942, DMSO control AUC in same experiment: 9426): 20100
- area under confluence curve (HCC2935 [9]; test compound dose 100 nM, dosing schedule: sequential, osimertinib-only DTP control AUC in same experiment: 9121, DMSO control AUC in same experiment: 11459): 5900
- area under confluence curve (HCC2935 [9]; test compound dose 100 nM, dosing schedule: upfront, osimertinib-only DTP control AUC in same experiment: 12748, DMSO control AUC in same experiment: 11459): 6780
- area under confluence curve (HCC4006 [10]; test compound dose 100 nM, dosing schedule: sequential, osimertinib-only DTP control AUC in same experiment: 19238): 19000
- area under confluence curve (HCC4006 [10]; test compound dose 100 nM, dosing schedule: upfront, osimertinib-only DTP control AUC in same experiment: 21234): 21000
- area under confluence curve (HCC827 [11]; test compound dose 100 nM, dosing schedule: sequential, osimertinib-only DTP control AUC in same experiment: 25096, DMSO control AUC in same experiment: 35394): 6740
- area under confluence curve (HCC827 [11]; test compound dose 100 nM, dosing schedule: upfront, osimertinib-only DTP control AUC in same experiment: 27382, DMSO control AUC in same experiment: 35394): 27100
- area under confluence curve (II-18 [12]; test compound dose 100 nM, dosing schedule: sequential, osimertinib-only DTP control AUC in same experiment: 3520, DMSO control AUC in same experiment: 13556): 183
- area under confluence curve (II-18 [12]; test compound dose 100 nM, dosing schedule: upfront, osimertinib-only DTP control AUC in same experiment: 6532, DMSO control AUC in same experiment: 13556): 1800

SMILES: Cn1cc(CNCC2CCN(c3ncc(C(=O)NO)cn3)CC2)c2ccccc21 [Quisinostat] + C=CC(=O)Nc1cc(Nc2nccc(-c3cn(C)c4ccccc34)n2)c(OC)cc1N(C)CCN(C)C [osimertinib]
- area under confluence curve (H1975 [7]; test compound dose 10 nM, dosing schedule: sequential, osimertinib-only DTP control AUC in same experiment: 15943, DMSO control AUC in same experiment: 20657): 1750
- area under confluence curve (H1975 [7]; test compound dose 10 nM, dosing schedule: upfront, osimertinib-only DTP control AUC in same experiment: 27804, DMSO control AUC in same experiment: 20657): 5730
- area under confluence curve (HCC2279 [8]; test compound dose 10 nM, dosing schedule: sequential, osimertinib-only DTP control AUC in same experiment: 20224, DMSO control AUC in same experiment: 29252): 6370
- area under confluence curve (HCC2279 [8]; test compound dose 10 nM, dosing schedule: upfront, osimertinib-only DTP control AUC in same experiment: 43517, DMSO control AUC in same experiment: 29252): 12400
- area under confluence curve (HCC2935 [9]; test compound dose 10 nM, dosing schedule: sequential, osimertinib-only DTP control AUC in same experiment: 6271, DMSO control AUC in same experiment: 13875): 6600
- area under confluence curve (HCC2935 [9]; test compound dose 10 nM, dosing schedule: upfront, osimertinib-only DTP control AUC in same experiment: 10360, DMSO control AUC in same experiment: 13875): 6240
- area under confluence curve (HCC4006 [10]; test compound dose 10 nM, dosing schedule: sequential, osimertinib-only DTP control AUC in same experiment: 21234): 5480
- area under confluence curve (HCC4006 [10]; test compound dose 10 nM, dosing schedule: upfront, osimertinib-only DTP control AUC in same experiment: 19238): 4030
- area under confluence curve (HCC827 [11]; test compound dose 10 nM, dosing schedule: sequential, osimertinib-only DTP control AUC in same experiment: 8266, DMSO control AUC in same experiment: 27404): 2780
- area under confluence curve (HCC827 [11]; test compound dose 10 nM, dosing schedule: upfront, osimertinib-only DTP control AUC in same experiment: 13929, DMSO control AUC in same experiment: 27404): 4260
- area under confluence curve (II-18 [12]; test compound dose 10 nM, dosing schedule: sequential, osimertinib-only DTP control AUC in same experiment: 21122, DMSO control AUC in same experiment: 7080): 426
- area under confluence curve (II-18 [12]; test compound dose 10 nM, dosing schedule: upfront, osimertinib-only DTP control AUC in same experiment: 22894, DMSO control AUC in same experiment: 7080): 19200
